An excerpt weighted towards active compounds, which were near 0.9% of everything screened.
RGS12 GoLoco inh = qHTS Assay for Inhibitors of RGS12 GoLoco Motif Activity (Red Fluorophore). Guanine nucleotide-binding protein G(i) subunit alpha-1 (Homo sapiens), P63096. Gai1:RGS12 GoLoco peptide FP, rhodamine, 10 min. Potency, µM (doses to about 61.6 µM), for the others: at the top dose activity, negative = inhibition, hits mostly inhibitors. 0.44% of 230,000 active. AID 880, 2007; active means well fitted inhibition curve with a large enough effect, not every such curve was filed as active; inactive means no such curve, though single readings can be large or run the other way; further: nearly all actives have a fitted effect of over 30% in size
Target sequence (P63096 whole entry, looked up): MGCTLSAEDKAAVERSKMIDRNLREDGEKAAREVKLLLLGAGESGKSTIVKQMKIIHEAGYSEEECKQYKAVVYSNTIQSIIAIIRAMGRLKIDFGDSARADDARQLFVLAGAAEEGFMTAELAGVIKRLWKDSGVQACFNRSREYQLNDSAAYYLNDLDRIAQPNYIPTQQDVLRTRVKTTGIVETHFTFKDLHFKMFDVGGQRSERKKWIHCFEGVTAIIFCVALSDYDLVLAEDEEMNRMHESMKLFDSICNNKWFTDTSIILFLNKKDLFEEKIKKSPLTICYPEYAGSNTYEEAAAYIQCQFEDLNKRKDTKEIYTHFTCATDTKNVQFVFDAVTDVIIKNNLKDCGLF
TexasRed fluor = Total Fluorescence Counterscreen for Inhibitors of the Interaction of Thyroid Hormone Receptor and Steroid Receptor Coregulator 2. TRb/SRC2 Texas Red total fluorescence interference. Potency, µM (top dose mostly 106 µM), inactives show top-dose fluorescence change, negative = quenching. 0.29% of 280,000 active; active means well fitted curve in either direction with a large enough effect; inconclusive means small, poorly fitted or top-dose-only effect
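Human TRβ ligand-binding domain (0.6 uM) and Texas Red SRC2 peptide (20 nM) in Tris buffer with 1 uM T3 and 5% DMSO were incubated with pinned compound for 5 hr at ambient temperature. Total fluorescence was computed as S + 2P (555/632 nm).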
TRb SRC2 PPI = qHTS for Inhibitors of the Interaction of Thyroid Hormone Receptor and Steroid Receptor Coregulator 2 | Thyroid hormone receptor beta (Homo sapiens), P10828 | TRbeta-SRC2 peptide binding, fluorescence polarization; receptor liganded with 1 µM T3 | Potency, µM (doses to about 106 µM), without a hit: at the top dose activity change, negative = inhibition, hits mostly inhibitors | 0.065% of 280,000 active | AID 1469, 2008;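 further: plate controls were bound peptide for no effect and peptide without receptor for full effect; nearly all actives have a fitted effect of over 50% in size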
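Assay buffer: 20 mM Tris-HCl, 100 mM NaCl, 10% glycerol, 1 mM EDTA, 0.01% NP-40, 1 mM DTT, 1 uM T3, 5% DMSO; TRb LBD 0.6 uM, Texas Red SRC2 20 nM; FP after 5 hr.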
APEX1 inh = qHTS Assay for Inhibitors of the Human Apurinic/apyrimidinic Endonuclease 1 (APE1). DNA repair nuclease/redox regulator APEX1 (Homo sapiens), P27695. recombinant APE1, TAMRA/BHQ-2 abasic DNA cleavage fluorescence. Potency, µM (titrated, usually from 65.8 µM), inactives show at the top dose activity change, negative = inhibition, hits mostly inhibitors. 0.35% of 350,000 active. AID 2517, 2012;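 further: plate controls were vehicle for no effect and reference inhibitor for full effect; nearly all actives have a fitted effect of over 55% in size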
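Compound pre-exposure to 0.75 nM APE1, 15 min at ambient temperature. Reaction initiated with 50 nM TAMRA/BHQ-2 THF substrate, read immediately in kinetic mode, 525 nm excitation, 598 nm emission.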
RECQ1 helicase = qHTS Assay for Inhibitors of RecQ-Like Dna Helicase 1 (RECQ1); ATP-dependent DNA helicase Q1 (Homo sapiens), P46063; RECQ1 DNA unwinding, red fluorescence kinetic read; Potency, µM (titrated, usually from 57.3 µM), without a hit: at the top dose activity, negative = inhibition, hits mostly inhibitors; 0.54% of 240,000 active;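 further: plate controls were vehicle for no effect and no enzyme for full effect; nearly all actives have a fitted effect of over 30% in size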
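50 nM RECQ1T1 preincubated 15 min with compound in Tris pH 8.0 buffer with MgCl2, DTT, Tween-20 and 2.5 ug/ml poly(dI-dC); started with 200 nM TAMRA/BHQ-2 forked duplex and 2 mM ATP. Unwinding read as fluorescence (525/598 nm), two reads 2 h apart.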
BLM helicase inh = qHTS Assay for Inhibitors of Bloom's syndrome helicase (BLM); 0.2% of 350,000 active; RecQ-like DNA helicase BLM (Homo sapiens), P54132; Potency, µM (highest dose often 56.1 µM), for the others: at the highest dose activity change, negative = inhibition, hits mostly inhibitors; recombinant BLM DNA unwinding, fluorescence dequenching;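 further: plate controls were vehicle for no effect and no enzyme for full effect; nearly all actives have a fitted effect of over 35% in size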
Active calls of the source: *; ? = inconclusive; . = not tested or not shown; [ ] = dose if it differs, or a comment. Unless noted, the call rests on the fitted dose curve; in most records, active means well fitted curve in the direction sought with a large enough effect; inconclusive means small, poorly fitted or top-dose-only effect, or another doubt; inactive means no such curve, though single readings can be large; an effect the other way counts as inactive or inconclusive. Unless noted, on the % scale 0 is the no-effect control and ±100 the full control effect; potency means the concentration at half of the fitted maximal effect.

SMILES	RGS12 GoLoco inh	TexasRed fluor	TRb SRC2 PPI	APEX1 inh	RECQ1 helicase	BLM helicase inh
O=C(COC(=O)CNC(=O)c1cccc([N+](=O)[O-])c1)Nc1cccc(S(=O)(=O)N2CCCCC2)c1	4.4%	7.1%	2.9%	-5.6%	-1.1%	0.8%
CCC1(O)CC2CN(CCc3c([nH]c4ccccc34)[C@@](C(=O)OC)(c3cc4c(cc3OC)N(C)C3[C@]45CCN4CC=C[C@@](CC)([C@@H](OC(C)=O)[C@]3(O)C(=O)OC)[C@H]45)C2)C1 (stereo partly specified)	10.2%	-5.6%	8.7%	-1.4%	14.1µM*	.
CC(C)(C)n1ncc2c(=O)n(Cc3ccccc3Cl)cnc21	.	.	.	1.2%	.	.
C#CCSc1nc2sc3c(c2c(=O)n1C)CCC3	.	.	.	9.47µM*	.	5.6%
C=CCn1c(P(=O)(O)c2ccccc2)nc2ccccc21	5.62µM*	2.4%	4.8%	?	8.8%	-0.6%
Cn1c2cc(B(O)O)sc2c2cnn(Cc3ccc(F)cc3F)c(=O)c21	.	.	.	13.4µM*	.	.
Cc1cc(N)c2ccccc2[n+]1CCCCCCCCCCCCCC[n+]1c(C)cc(N)c2ccccc21	-6.3%	-1.1%	-1.8%	-9.1%	31.6µM*	.
CC1(c2ccccc2)OC(C(=O)O)=CC1=O (stereo unspecified)	.	.	.	3.6%	.	.
Cc1ccc(OCC(=O)c2c(N)n(C)c(=O)n(C)c2=O)c([N+](=O)[O-])n1	.	.	.	15µM*	.	.
COc1ccccc1N1CCN(C(=O)CCc2nnc3n(C)c(=O)c4sccc4n23)CC1	.	22.4µM*[quencher]	?	.	.	0.2%
O=C(/C=C/c1ccc(OCc2ccccc2)c(OCc2ccccc2)c1)c1cccnc1	20.5%	1122µM*[quencher]	-11.5%	4.7%	-7.8%	-17.6%
CC(=O)OC1C[C@]2(C)C(C(C)=O)CCC2C2CCC3=CC(=O)CC[C@@]3(C)C12 (stereo partly specified)	1.9%	-0.5%	-3.1%	1.5%	11.2%	7.3%
CCC(=O)Nc1ccccc1-c1nc2ccccc2n(CC(=O)Nc2ccccc2OC)c1=O	.	-0.2%	6.8%	.	.	-1.5%
CCOC(=O)C1CCCN(C(=O)c2ccc3c(c2)N(Cc2ccccc2F)C(=O)c2ccccc2S3=O)C1 (stereo unspecified)	.	-1.2%	-1.1%	.	.	-2.9%
O=C1c2ccccc2-c2onc3c(NCCO)cc(NC4CCCCC4)c1c23	.	39.8µM*[fluorescent]	?	.	.	-9.2%
C#Cc1ccc([C@H]2C=C(C(=O)OCC=C)O[C@@H](OCC)[C@@H]2CCCO)cc1	-2.3%	0.0%	3.4%	-2.4%	22.4µM*	-11.4%
CNC[C@@H](SC)c1ccc(O)c(O)c1	6.9%[14.2 µM]	.	.	.	.	.
CC[C@@]1(O)C[C@H](O[C@H]2C[C@@H](N(C)C)[C@@H](O[C@H]3C[C@@H](O)[C@@H](O[C@H]4CCC(=O)[C@@H](C)O4)[C@@H](C)O3)[C@@H](C)O2)c2c(cc3c(c2O)C(=O)c2c(O)cccc2C3=O)[C@H]1C(=O)OC	.	.	.	.	.	43.4%
COC(=O)c1cc2oc3ccccc3c2n1Cc1ccc(C)cc1	.	-7.6%	0.4%	.	.	-1.2%
O=c1ccc(=O)n(-c2ccccc2)[nH]1	-30.1%	-0.8%	-8.6%	1.0%	-1.3%	0.0%
Cc1ccccc1OCC(=O)Nc1ccc(S(=O)(=O)Nc2ncccn2)cc1	.	10000µM*[quencher]	-8.2%	.	.	-3.5%
COc1ccc(N2CCN(CC(=O)NC(=O)NCc3ccco3)CC2)cc1	.	-4.8%	-4.5%	-2.3%	-10.8%	-0.7%
O=C(Nc1ccccc1)c1ccc(CSc2ncccn2)cc1	2.24µM*	1.1%	1.1%	-3.6%	-4.2%	-3.0%
CCOC(=O)C1=C(O)/C(=C\c2cccs2)N=C1C	3.9%	-3.0%	3.5%	-2.3%	-4.4%	-5.3%
COc1ccccc1N1C(=O)[C@@H]2[C@H](C1=O)[C@H](C(=O)c1ccc(OC(C)=O)cc1)N1N=CC=C[C@@H]21	118.4%	-0.5%	-1.5%	-7.5%	-0.4%	-4.3%
Cc1cc2nc3c(=O)[nH]c(=O)nc-3n(CC(O)C(O)C(O)COP(=O)(O)O)c2cc1C (stereo unspecified)	15.8µM*	-5.7%	3.7%	.	-29.3%	3.8%
Cc1cc(OCC(=O)NCC2(N3CCOCC3)CCCCC2)ccc1Cl	.	3.2%	-5.4%	.	.	0.1%
Cc1cccc(OCC(=O)N(Cc2ccc(N(C)C)cc2)Cc2ccco2)c1C	.	0.447µM*[quencher]	-26.3%[53 µM]	.	.	-19.7%
